Compound activity from PubChem.
NR3A LBD binder – NR3A (human) ligand-binding domain modulation. NR3A LBD differential scanning fluorimetry, Tm shift; 0% = protein alone, 100% = glycine-bound protein. Tm shift relative to glycine control, % at 25 µM. 2.5% of 340,000 active;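 active = melting temperature shift of at least 10% of the positive control shift, at one fixed dose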
Myeloid diff 2 – promotes myeloid progenitor differentiation. 1% of 360,000 active. calls only at 10 µM. ER-HoxA9 myeloid progenitors, lysozyme-GFP differentiation, flow cytometry;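 active = normalized GFP-positive differentiation at or above the plate's own cutoff, the solvent-only control mean plus 3 SD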;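 also: cells exposed to compound for four days before flow analysis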
MPTP inh – blocks calcium-induced mitochondrial swelling | isolated mouse mitochondria, Ca2+ swelling absorbance, 30 min | inhibition, % at 10 µM | 1.4% of 360,000 active;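 active = inhibition of 50% or more, scaled per plate between neutral and stimulator controls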
rCAG binder – molecules binding r(CAG) RNA repeats; r(CAG) RNA repeat, TO-PRO-1 dye displacement fluorescence; inhibition, % at 3 µM; 1.3% of 370,000 active; AID 651821;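 active = inhibition above the plate cutoff, the mean of all test compounds on that plate plus 3 SD, cut at about 35% in these data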;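 also: higher means more dye released from RNA so lower well fluorescence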
FAS TE block – inhibitors of human fatty acid synthase thioesterase domain. P49327. recombinant FAS-TE, OMFH fluorogenic substrate, fluorescence endpoint. inhibition, % at 15 µM. 0.67% of 360,000 active. AID 602261;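 active = compounds whose normalised, plate-corrected inhibition of enzyme fluorescence in the single-dose primary screen is 50% or more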
Of the large screens only hits and unclear results are named; the others gave an inactive call. The list is not random: actives were taken first. Their share in the collection is about 5.7%.

COc1cc2nc(NC(=O)c3ccccc3)sc(=O)c2cc1OC	NR3A LBD binder 42.3
CCn1c(=O)n(CC(=O)N2CCCC2)c(=O)c2ccccc21	none (no result: NR3A LBD binder, Myeloid diff 2, MPTP inh, FAS TE block)
CCOc1ccc2nc(NC(=O)c3ccc(OC)c(S(=O)(=O)N4CCOCC4)c3)sc2c1	none
COC(=O)c1cccc(NC(=O)NC23CC4CC(CC(C4)C2)C3)c1	none
C[C@@H](NC(=O)c1[nH]cnc1C(=O)Nc1ccccc1)c1ccccc1	none
CCN(CC(=O)Nc1ccc(OC)cc1)C(=O)CSCC(=O)Nc1cc(C)on1	none
O=C(Nc1cccnc1)c1sc(Nc2ccccc2)nc1-c1ccccc1	NR3A LBD binder 27.1
CCC(C)N(C(=O)c1oc(=O)c2ccccc2c1-c1ccc(C)cc1)C(C)CC (stereo not given)	none (no result: NR3A LBD binder, Myeloid diff 2, MPTP inh, FAS TE block)
COc1ccccc1NC(=O)c1ccccc1S(=O)(=O)c1ccccc1[N+](=O)[O-]	none
O=C(C1CCC(=O)N(C2CC2)C1)N1CCC(Oc2cccc(F)c2)CC1 (stereo not given)	none
O=C(COc1ccccc1)Nc1nc2cc3c(cc2s1)OCO3	NR3A LBD binder 13.6
COc1ccc(NC(=O)C#Cc2ccccc2)cc1	NR3A LBD binder 10
COc1nc(OC)nc(N2CCC(C(=O)NCC3CCCCC3)CC2)n1	none
O=C(NCCc1c[nH]c2ccccc12)Nc1cccc2ccccc12	NR3A LBD binder 17.6
C/C(=N\NC(=O)c1ccccc1F)c1ccc2c(c1)Nc1ccccc1S2	none
CN(C)NC(=O)C(NC(=O)c1ccccc1)C12CC3CC(CC(C3)C1)C2 (stereo not given)	Myeloid diff 2 active
CCCCOc1ccc(C(=O)Oc2cc(C)[nH]c(=O)c2[N+](=O)[O-])cc1	none
CCOc1ccc(C(Nc2cccnc2)c2cc(Cl)c3cccnc3c2O)cc1 (stereo not given)	Myeloid diff 2 active
CCOC(=O)C1C(c2ccccc2Cl)NC(=O)N(C)C1(O)C(F)(F)F (stereo not given)	Myeloid diff 2 active
COc1cccc2sc(Nc3nc4ccc(NC(C)=O)cc4s3)nc12	NR3A LBD binder 30.6, rCAG binder 49.4
COCCNC(=O)c1cc(-c2ccc(-c3ccccc3)cc2)nc2ccccc12	Myeloid diff 2 active
COc1ccc(S(=O)(=O)N2CCSC2c2ccc(N)cc2)cc1 (stereo not given)	NR3A LBD binder 11
COc1ccc2[nH]cc(CCNC(=S)NCCc3ccccc3)c2c1	NR3A LBD binder 26.1
O=C(N/N=C/c1cccc([N+](=O)[O-])c1)c1cc2ccccc2o1	NR3A LBD binder 13
CC[C@@]12C(=O)N(c3cccc(Br)c3)C(=O)N1[C@H](c1ccc(Br)cc1)[C@@H]1C(=O)N(C(C)(C)C)C(=O)[C@@H]12	FAS TE block 57.5
Cc1ccc(C(=O)CCC(=O)Nc2ccccc2F)cc1	none
O=C(CCCCCCC(=O)c1ccccc1)c1ccccc1	none
CCOc1ccc(CN(C)C(=O)CCN2C(=O)c3ccccc3C2=O)cc1OC	none
CCCOc1ccc2c(c1)C(=NN=C(N)N)c1cc(OCCC)ccc1-2	NR3A LBD binder 34.1
CC(Oc1ccc(Cl)cc1Cl)C(=O)Nc1ccc(S(=O)(=O)Nc2cnc3ccccc3n2)cc1 (stereo not given)	NR3A LBD binder 18 (no result: Myeloid diff 2, MPTP inh, rCAG binder, FAS TE block)
C[C@@H](NC(=O)c1[nH]cnc1C(=O)Nc1cccc(Cl)c1)c1ccccc1	NR3A LBD binder 25.7
CC(C)(C)c1ccc(/C=C/C(=O)NC2=NCCS2)cc1	NR3A LBD binder 12
NS(=O)(=O)c1ccc(CCNC(=O)c2cc(-c3ccc(Br)cc3)nc3ccccc23)cc1	none
CC(NC(=O)c1ccco1)C(=O)N1CCN(C(c2ccccc2)c2ccccc2)CC1 (stereo not given)	NR3A LBD binder 11
CC1(c2ccc([N+](=O)[O-])cc2)NC(=O)N(CC(=O)Nc2ccc(N3CCCCC3)cc2)C1=O (stereo not given)	Myeloid diff 2 active
C=CCN1C(=O)/C(=C\C=C2\N(C)c3ccccc3C2(C)C)SC1=S	Myeloid diff 2 active
C=CCNc1ccc2c(c1)OC[C@H](Cc1ccccc1)NS2(=O)=O	none (no result: NR3A LBD binder, Myeloid diff 2, MPTP inh, FAS TE block)
O=C(c1ccc(N2CCCC2)c([N+](=O)[O-])c1)N1CCN(S(=O)(=O)c2ccc(Cl)cc2)CC1	none
O=C(Nc1ccc(NC(=O)c2sc3ccccc3c2Cl)cc1)c1ccco1	NR3A LBD binder 29
Cn1c(C(=O)NCCc2c[nH]c3ccccc23)cc2sccc21	NR3A LBD binder 16
COc1ccc2c(c1)CCCC21NC(=O)N(CC(=O)c2cc(F)ccc2F)C1=O (stereo not given)	none
Cc1ccccc1S(=O)(=O)c1c(C)cc(-c2ccccc2)[nH]c1=O	none
O=C(COC(=O)c1cc([N+](=O)[O-])ccc1N1CCOCC1)c1ccccc1Cl	none
Clc1ccc(C2[C@H]3CN(Cc4cccnc4)[C@H](c4ccccc4)C34CC2(c2cccnc2)C4)cn1 (stereo not given in full)	Myeloid diff 2 active
O=C(Nc1cccnc1)c1ccc(COc2ccccc2Br)cc1	NR3A LBD binder 36
O=C(Oc1ccc(Cl)c(Cl)c1)C1=CC=CN2CCS(=O)(=O)N=C12	none
S=C1Cc2ccccc2N1	rCAG binder 44 (no result: Myeloid diff 2)
N#CC1=C(S)N(c2ccccc2)C(c2ccco2)NC1=O (stereo not given)	none
COc1ccc2nc(NC(=O)CSc3nnc4n3C(C)(C)Cc3ccccc3-4)sc2c1	NR3A LBD binder 10.1
CC(=O)N1CCc2cc(S(=O)(=O)NCCCN3CCCCC3)ccc21	none
CCN=C1NC(CCc2ccccc2)C(C(=O)OC)=C(C)N1Cc1ccccc1C(F)(F)F (stereo not given)	none (no result: NR3A LBD binder, Myeloid diff 2, MPTP inh, FAS TE block)
CC(=O)N=c1c(C#N)cc2c(=O)n3ccccc3nc2n1Cc1ccccc1	FAS TE block 54.1
Cn1c(SCC(=O)Nc2cccc(F)c2)nc2c([nH]c3ccccc32)c1=O	NR3A LBD binder 29
O=C(CNC(=O)c1ccccc1Cl)N/N=C/C=C/c1ccccc1	none
CCOCCCNC(=O)C1CCN(S(=O)(=O)c2cc3c(cc2Br)CCN3C(=O)CC)CC1	none (no result: NR3A LBD binder, Myeloid diff 2, MPTP inh, FAS TE block)
CC(C)(C)NC(=O)C(c1ccccc1)n1c(=O)c(-c2ccco2)nc2ccccc21 (stereo not given)	rCAG binder 36 (no result: NR3A LBD binder, FAS TE block)
COc1cccc(N(C)C(=O)[C@@H](C)[C@@H](O)c2ccc(Cl)cc2)c1	none (no result: NR3A LBD binder, Myeloid diff 2, MPTP inh, FAS TE block)
COc1ccc(-c2cc(C(=O)N3CCCC(C(F)(F)F)C3)c3ccccc3n2)cc1OC (stereo not given)	NR3A LBD binder 18
O=C(NC(=S)Nc1ccc2oc(=O)ccc2c1)c1cc2ccccc2o1	none
COc1ccc(N2C(=O)c3n[nH]c(C)c3C2c2ccccc2)cc1 (stereo not given)	none (no result: NR3A LBD binder, Myeloid diff 2, MPTP inh, FAS TE block)
OC[C@@H]1[C@@H](c2ccc(Cl)cc2)C(c2cccc(Cl)c2)=NN1c1ccccc1	NR3A LBD binder 31
c1ccc(COCCc2cn(Cc3ccccc3)c3ccccc23)cc1	none (no result: NR3A LBD binder, Myeloid diff 2, MPTP inh, FAS TE block)
COC(=O)c1c(C)[nH]c(C)c1-c1cccc([N+](=O)[O-])c1	none
Oc1ccc2ccccc2c1N=Nc1ccc(F)cc1	none
COC(=O)C1(Cc2ccccc2)NC(c2ccc(F)cc2)C2C(=O)N(C)C(=O)C21 (stereo not given)	none
Cc1ccc(C(=O)NNC2=Nc3cccc4cccc2c34)cc1	none
COc1cccc(C(=O)CSc2nnc(-c3cc(OC)c(OC)c(OC)c3)o2)c1	none
